SMILES strings stand for the structures. A number with no mark means an inactive call.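 How the source made its calls: active means compounds whose cell count with miR-34 switched on is under 0.7 times the count with it off; inactive means the rest.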

This experiment in a line: viability loss with induced miR-34 in A549 – imaging, A549 dox-inducible miR-34, nuclei and caspase counts, primary screen (AID 1347080). Further: test concentration not given here. To be noted: A549 miR-34 inducible, Hoechst nuclei count, 48 h; stronger effect = lower value; cell number ratio, induced over uninduced.
Take `CCCCCCCCCCCCCCCNC(=O)C1CCCCC1`: the fold change was 1.13. In the case of `C[C@@H](O)CCC[C@@H](O)/C=C/[C@@H]1[C@@H](CCCCCCC(=O)O)[C@@H](O)C[C@H]1O` it was 0.879. In the case of `CCCCC[C@H](O)/C=C/[C@@H]1c2cc(CCCCC(=O)O)n(-c3ccccc3)c2C[C@H]1O` it was 0.958. As for `CCCCCCCCCC(=O)N[C@@H](CN1CCOCC1)[C@@H](O)c1ccccc1`, the fold change is 0.924. In the case of `CCCCCCCCCCCCCCCCOC[C@H](COP(=O)([O-])OCC[N+](C)(C)C)SC(C)=O` it was 0.92. In the case of `CCCCC/C=C\C/C=C\C/C=C\CCCCCCC(=O)OCC`, the fold change is 1.05.

Take `CCCCC[C@H](O)/C=C/[C@@H]1[C@@H](CCCCCCCO)[C@@H](O)C[C@H]1O`: the fold change is 0.922. In the case of `CCCCCCCCCCCC(=O)O` it was 1.01; in that of `N#Cc1cc2c(OCC(O)CN3CCN(C(c4ccccc4)c4ccccc4)CC3)cccc2[nH]1` (centres undefined), 0.956; in that of `CCCCCC/C=C/C=C\CCCCCCCC(=O)O`, 0.985.

For the compound `CC/C=C\C/C=C\C/C=C\CCCCCCCC(=O)NCCO`, the fold change is 1.05. Regarding `CC(C)OC(=O)CCC/C=C\C[C@@H]1[C@@H](/C=C/[C@H](O)CCc2ccccc2)[C@H](O)C[C@@H]1O`, the fold change is 0.945. In the case of `CCCCC/C=C\C/C=C\CCCCCCCC(=O)O[C@H](COC(=O)CCCCCCCCCCCCCCC)COP(=O)(O)OCCN` it was 0.789; in that of `COc1ccc2cc(C(C#N)OC(=O)CC3OC3c3ccccc3)ccc2c1` (centres undefined), 0.909.

(Values after PubChem BioAssay.)
